Compound activity from PubChem.
The list is not random: actives were taken first. Their share in the collection is about 7.5%.
NPC1 promoter act: activates the NPC1 promoter; Potency, µM (doses to about 9.22 µM), hits mostly activators; 320,000 tested, 2.4% active; Huh7 NPC1 promoter luciferase reporter, 24 h; note: nearly all actives have a fitted effect of over 60% in size
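Luminescence from an NPC1 promoter-driven luciferase reporter in stably transfected Huh7 cells was measured after 24 h compound treatment at 37 °C, followed by 10 min ambient incubation with luciferase detection reagent.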
FLuc modulator: firefly luciferase modulation, counter-screen for miR-21 project | P08659 | purified FLuc, Km substrates, luminescence inhibition | Potency, µM (doses to about 57.5 µM), actives largely listed as inhibitors | 360,000 tested, 6.9% active | AID 588342; note: nearly all actives have a fitted effect of over 55% in size
Target sequence (P08659 whole entry, looked up): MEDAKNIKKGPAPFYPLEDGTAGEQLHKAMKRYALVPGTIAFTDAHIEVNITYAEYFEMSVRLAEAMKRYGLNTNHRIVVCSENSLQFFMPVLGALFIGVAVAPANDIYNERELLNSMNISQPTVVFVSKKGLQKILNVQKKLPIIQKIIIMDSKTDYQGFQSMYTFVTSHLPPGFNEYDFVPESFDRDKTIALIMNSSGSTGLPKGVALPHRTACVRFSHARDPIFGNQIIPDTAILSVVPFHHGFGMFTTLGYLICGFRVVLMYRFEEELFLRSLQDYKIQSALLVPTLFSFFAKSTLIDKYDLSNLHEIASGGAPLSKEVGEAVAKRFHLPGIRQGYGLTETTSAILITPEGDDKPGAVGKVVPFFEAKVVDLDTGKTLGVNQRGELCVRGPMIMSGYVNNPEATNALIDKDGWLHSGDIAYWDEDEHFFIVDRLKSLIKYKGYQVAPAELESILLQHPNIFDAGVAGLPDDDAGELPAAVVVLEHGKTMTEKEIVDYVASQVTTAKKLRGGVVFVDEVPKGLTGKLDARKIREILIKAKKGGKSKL
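Purified P. pyralis luciferase (10nM final) with 10uM D-luciferin and 10uM ATP (Km levels) in 50mM Tris acetate pH 7.5, 10mM Mg acetate, 0.01% Tween-20, 0.05% BSA; qHTS 6-point titration, ~60 µM downward; luminescence read.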
Rab9 promoter act: Rab9 promoter activation | Huh7 Rab9 promoter-luciferase reporter, luminescence, 24 h | Potency, µM (highest dose often 9.22 µM), actives largely listed as activators | 320,000 tested, 2.8% active | AID 485297; note: nearly all actives have a fitted effect of over 60% in size
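Huh7 cells stably carrying Rab9 promoter–luciferase reporter, plated 1500 cells/well, compound added after 2 h and incubated 24 h at 37 °C; luciferase luminescence then read after 10 min with detection reagent.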
SMN2 splice up: increases expression of the SMN2 splice variant. HEK293 SMN2-luciferase splicing reporter, luminescence, 30-36 h. Potency, µM (doses to about 46.1 µM), hits mostly activators. 210,000 tested, 2.8% active. AID 1458; note: nearly all actives have a fitted effect of over 55% in size
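HEK293 cells carry an SMN2 minigene-luciferase reporter in which exon 7 inclusion puts luciferase in frame. Cells were seeded at 2000 cells/well, attached for 10-12 hours, then exposed to compounds for 30-36 hours at 37C before ONE-Glo luminescence.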
KinaseGlo FLuc: Kinase-Glo luciferase inhibition (counter-screen) | AID 1379 | Kinase-Glo luciferase, ATP luminescence, 8 min | Potency, µM (series often up to 38.3 µM), most hits filed as inhibitors | 200,000 tested, 0.28% active | Q27757; note: nearly all actives have a fitted effect of over 60% in size
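Luminescence was the read-out, taken after 8-minute incubation at ambient temperature. Luciferase turned over luciferin with 10 uM ATP in imidazole pH 7.2 buffer containing KCl, MgCl2, Tween 20 and BSA.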
ELG1 genotox: genotoxicity induction in ELG1-luciferase HEK293T cells | HEK293T ELG1-luciferase reporter, luminescence, 16 h | Potency, µM (titrated, usually from 46 µM), hits mostly activators | 330,000 tested, 1.3% active; note: nearly all actives have a fitted effect of over 60% in size
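Genotoxic stress is detected as increased luminescence from luciferase-tagged ELG1 in HEK293T cells, measured with ONE-Glo after a 16 hr treatment at 37 °C.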
Each line names hits and unclear results; the compound was inactive in the other large screens. Calls come from the whole dose curve; as a rule, active = well fitted curve in the direction sought with a large enough effect; inconclusive = small, poorly fitted or top-dose-only effect, or another doubt; inactive = no such curve, though single readings can be large; an effect the other way counts as inactive or inconclusive.

O=C(Nc1ccc(Br)cc1F)c1ccc2c(c1)OCCO2	NPC1 promoter act 0.282µM, FLuc modulator 0.536µM, Rab9 promoter act 0.126µM, ELG1 genotox inconclusive (no result: SMN2 splice up, KinaseGlo FLuc)
CCOC(=O)C(CC)Sc1ncnc2c1c(-c1ccccc1)cn2-c1ccc(OC)cc1 (centres undefined)	none (no result: NPC1 promoter act, Rab9 promoter act, KinaseGlo FLuc, ELG1 genotox)
O=C(O)CCCC/C=C\C[C@@H](O)/C=C/C=C/C=C\[C@@H](O)CCCC(=O)O	none (no result: NPC1 promoter act, FLuc modulator, Rab9 promoter act, ELG1 genotox)
Cn1ncc(Cl)c1C(=O)Nc1nc2ccc(Cl)cc2s1	NPC1 promoter act 3.16µM, FLuc modulator 2.13µM, Rab9 promoter act inconclusive, SMN2 splice up 3.55µM, ELG1 genotox inconclusive
CC(C)(C)c1ccc(C(=O)n2cnc3ccccc32)cc1	FLuc modulator 3.4µM (no result: SMN2 splice up, KinaseGlo FLuc)
CSc1cccc(-c2nnc(NC(=O)c3cccc(N4C(=O)CCC4=O)c3)o2)c1	FLuc modulator 26.9µM (no result: SMN2 splice up, KinaseGlo FLuc)
O=C(NCCc1ccccc1)c1ccc(Cl)nc1	NPC1 promoter act 4µM, FLuc modulator 12µM, Rab9 promoter act 2µM, SMN2 splice up 11µM, ELG1 genotox inconclusive
COc1ccc2c(c1)CC/C(=C/c1ccccn1)C2=O	NPC1 promoter act inconclusive, FLuc modulator 5.4µM, Rab9 promoter act inconclusive (no result: SMN2 splice up, KinaseGlo FLuc)
CC(C)N1CCc2c(sc(NC(=O)c3ccc4ccccc4c3)c2C(N)=O)C1	FLuc modulator 6µM (no result: SMN2 splice up, KinaseGlo FLuc)
CCOC(=O)N1CCN(/[N+]([O-])=N/Oc2ccc([N+](=O)[O-])cc2[N+](=O)[O-])CC1	none (no result: FLuc modulator, SMN2 splice up, KinaseGlo FLuc, ELG1 genotox)
CC1(C)CC(=O)c2sc(N3CCCCC3)nc2C1	NPC1 promoter act inconclusive, FLuc modulator inconclusive, Rab9 promoter act inconclusive, ELG1 genotox inconclusive
O=C1C(=O)N(Cc2ccncc2)C(c2ccccc2F)/C1=C(\O)c1ccc2c(c1)OCCO2 (centres undefined)	none (no result: SMN2 splice up, KinaseGlo FLuc)
COc1cccc(C(=O)COC(=O)c2cc(-c3cccs3)nc3ccccc23)c1	none (no result: NPC1 promoter act, Rab9 promoter act, KinaseGlo FLuc, ELG1 genotox)
CN1C/C(=C/c2cccnc2)C(=O)/C(=C/c2cccnc2)C1	none
Cc1ccc(C(=O)Nc2nc(=O)n(C(=O)c3ccccc3Cl)s2)cc1	NPC1 promoter act inconclusive, FLuc modulator 5.4µM, Rab9 promoter act 3.2µM, SMN2 splice up inconclusive, ELG1 genotox inconclusive
CC(=O)Nc1sc2c(c1C(N)=O)CCC2	none
CCOC(=O)CSc1nc2cc(OC)ccc2cc1C#N	NPC1 promoter act 0.794µM, FLuc modulator inconclusive, Rab9 promoter act 1.26µM, SMN2 splice up 11.2µM, ELG1 genotox 0.82µM
COC(OC)c1ccnc(-c2ccc(OC(C)=O)cc2)n1	FLuc modulator inconclusive, SMN2 splice up inconclusive
CC#CCN1c2ccccc2[C@]23C[C@@H](C(=O)OC)N(S(=O)(=O)c4ccc(OC)cc4)C2=NC(C(=O)OC)=C(C(=O)OC)[C@H]13	none (no result: NPC1 promoter act, FLuc modulator, Rab9 promoter act, ELG1 genotox)
C/C(=N\NC(=O)c1ccco1)c1ccc(-c2ccccc2)cc1	NPC1 promoter act 3.2µM, FLuc modulator 2.4µM, Rab9 promoter act 3.5µM, ELG1 genotox 9.2µM (no result: SMN2 splice up, KinaseGlo FLuc)
CCn1cc(-c2cc(C(=O)O)c3ccccc3n2)c(C)n1	FLuc modulator 9.5µM
Fc1ccc(-n2ncc3c(Nc4ccc5c(c4)OCCO5)ncnc32)cc1	FLuc modulator 17µM (no result: NPC1 promoter act, Rab9 promoter act, SMN2 splice up, KinaseGlo FLuc, ELG1 genotox)
N#Cc1c(N2CCCC2)nsc1-c1ccccc1	NPC1 promoter act inconclusive, FLuc modulator 15µM, Rab9 promoter act inconclusive, ELG1 genotox inconclusive (no result: SMN2 splice up, KinaseGlo FLuc)
O=C(Nc1ccccc1)c1ccc(Br)o1	FLuc modulator inconclusive
CC(Cc1cccs1)NC(=O)Nc1ccc(Cl)c(Cl)c1 (centres undefined)	NPC1 promoter act inconclusive, FLuc modulator 21µM, Rab9 promoter act inconclusive
CC(C)Oc1ccc(C2CC(=O)N(c3cccc(C(=O)O)c3)C2=O)cc1 (centres undefined)	FLuc modulator 17µM, ELG1 genotox inconclusive
Cc1ccc(NC2Sc3ccccc3NC2=O)cc1Cl (centres undefined)	FLuc modulator 19µM (no result: SMN2 splice up, KinaseGlo FLuc)
COC(=O)c1sccc1NC(=S)N1C(C)CCCC1C (centres undefined)	none
O=C(c1ccco1)N(Cc1cccs1)c1ccc(F)cc1	none (no result: NPC1 promoter act, Rab9 promoter act, SMN2 splice up, KinaseGlo FLuc, ELG1 genotox)
CCN1CCN(Cc2ccc(NC(=O)c3ccc(C)c(NC(=O)C(=O)c4c[nH]c5ccccc45)c3)cc2C(F)(F)F)CC1	FLuc modulator inconclusive (no result: SMN2 splice up, KinaseGlo FLuc)
O=C(CNC(=O)N1CC(=O)Nc2ccccc21)NCCc1ccc(Cl)cc1	none (no result: SMN2 splice up, KinaseGlo FLuc)
COc1ccccc1NC(=O)COC(=O)c1ccc(S(=O)(=O)NCc2ccco2)cc1	FLuc modulator 12µM
Cc1nc(/C(N)=N/OC(=O)c2ccccc2Cl)c(C(F)(F)F)o1	NPC1 promoter act inconclusive, FLuc modulator 11µM, Rab9 promoter act inconclusive, ELG1 genotox inconclusive (no result: SMN2 splice up, KinaseGlo FLuc)
O=C(COc1ccc(Cl)cc1)Nc1ncccn1	FLuc modulator 19µM, ELG1 genotox 20.6µM
COc1cccc(CN(C)C(=O)c2ccc(N3CCCC3)c([N+](=O)[O-])c2)c1	none (no result: SMN2 splice up, KinaseGlo FLuc)
CCOC(=O)CSc1nc2cc(C)ccc2cc1C#N	NPC1 promoter act 0.708µM, FLuc modulator inconclusive, Rab9 promoter act 1.26µM, SMN2 splice up 14.1µM, ELG1 genotox inconclusive
N#Cc1ccccc1Cn1c(=O)n(Cc2ccc(C(=O)NC3CCN(Cc4ccccc4)CC3)cc2)c(=O)c2ccccc21	none (no result: NPC1 promoter act, Rab9 promoter act, KinaseGlo FLuc, ELG1 genotox)
Cc1ccc(O)c(NC(=O)c2cc(-c3ccccc3O)no2)c1	none (no result: NPC1 promoter act, Rab9 promoter act, SMN2 splice up, KinaseGlo FLuc, ELG1 genotox)
CCS(=O)(=O)N1CCc2nc(-c3ccccc3)sc2C1	NPC1 promoter act 0.631µM, FLuc modulator 4.78µM, Rab9 promoter act 1.12µM, ELG1 genotox inconclusive (no result: SMN2 splice up, KinaseGlo FLuc)
